# Screening results (PubChem BioAssay)
# An excerpt weighted towards active compounds, which were near 2.4% of everything screened.
# M18AAP inhibitor = PfM18AAP inhibitors, malaria aminopeptidase, primary screen, biochemical, QFRET, recombinant enzyme; inhibition, % at 7.35 µM; H-Glu-NHMec fluorogenic cleavage; M18 aspartyl aminopeptidase (Plasmodium falciparum 3D7); AID 1822, 2009; actives 1.2% (n = 290,000);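 active means inhibition above the campaign mean inhibition over all tested compounds plus 3 SD, cut at about 28% in these data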;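 further: 0% = plate median of test compound wells and 100% = 2 mM ZnCl2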
# APOBEC3A inh = APOBEC3A ssDNA deaminase inhibitors, primary screen, selectivity assay for APOBEC3G inhibitor project, biochemical, FAM/TAMRA oligo cleavage fluorescence; DNA dC->dU-editing enzyme APOBEC-3A (Homo sapiens), P31941; recombinant A3A, FAM/TAMRA ssDNA deamination fluorescence; inhibition, % at 20 µM; actives 0.41% (n = 330,000);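 active means at least 40% inhibition at 20 µM here, with at most 30% in a related deaminase screen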;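 further: plate controls were A3A with DMSO for no effect and wells lacking A3A enzyme for full effect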
# APOBEC3G inh = APOBEC3G DNA deaminase inhibitors, primary screen, biochemical, fluorescence, single-stranded DNA substrate, uHTS. DNA dC->dU-editing enzyme APOBEC-3G (Homo sapiens), Q9HC16. recombinant A3G, ssDNA deamination FAM/TAMRA fluorescence. inhibition, % at 20 µM. actives 0.28% (n = 330,000). AID 493012, 2011;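 active means inhibition of at least 40% at 20 µM, with no more than 30% in the related APOBEC3A deaminase screen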;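 further: plate controls were DMSO wells with A3G for no effect and wells lacking A3G enzyme for full effect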
# Target sequence (Q9HC16 whole entry, looked up): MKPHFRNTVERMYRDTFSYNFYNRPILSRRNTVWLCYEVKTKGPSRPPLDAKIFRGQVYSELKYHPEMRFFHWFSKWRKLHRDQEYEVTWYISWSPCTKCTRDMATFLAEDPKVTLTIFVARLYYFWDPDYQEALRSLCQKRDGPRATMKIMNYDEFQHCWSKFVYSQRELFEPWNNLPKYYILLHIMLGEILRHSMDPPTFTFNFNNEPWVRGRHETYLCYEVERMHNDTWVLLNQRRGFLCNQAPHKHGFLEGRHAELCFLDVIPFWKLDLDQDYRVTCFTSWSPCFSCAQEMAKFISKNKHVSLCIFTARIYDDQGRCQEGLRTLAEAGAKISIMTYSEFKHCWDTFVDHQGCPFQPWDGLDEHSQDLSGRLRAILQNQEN
# PfG6PD inh = PfG6PD enzyme inhibitors, primary screen, biochemical, fluorescence intensity, uHTS; glucose-6-phosphate dehydrogenase-6-phosphogluconolactonase (Plasmodium falciparum 3D7); PfGluPho enzyme, NADPH resazurin-diaphorase fluorescence; actives 0.78% (n = 350,000); inhibition, % at 20 µM;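 active means inhibition reaching at least a set limit at 20 µM in the primary screen, cut at about 59% in these data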;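 further: 0% = DMSO wells with substrate and 100% = DMSO wells lacking glucose-6-phosphate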
# CR mimetic SO = reduction of superoxide in aged yeast, primary screen, HTS; S. cerevisiae aged cells, superoxide DHE fluorescence; hits give low values; superoxide response (% of plate mean), % at 10 µM; actives 0.18% (n = 330,000); AID 2690, 2010;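 active means superoxide response under a set limit, about three screen SD below normal, cut at about 65% in these data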;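 further: yeast aged for seven days with compound at 30 °C before DHE staining; 100% = average MFI of all compound-treated wells on the plate with controls excluded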
# A3G conf = APOBEC3G deaminase inhibitor retest, confirmation, biochemical, fluorescence, single-stranded DNA substrate, single concentration; actives 72% (n = 890); shares compounds with APOBEC3G inh; inhibition, % at 20 µM; recombinant A3G ssDNA deaminase, UDG/FAM-TAMRA fluorescence; AID 493152, 2011;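 active means inhibition reaching a set limit in any replicate at 20 µM, the limit being 80% of the first screen's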
# UDG ctr A3G = E. coli UDG inhibitors, confirmation, counter-screen for APOBEC3G inhibitor project, biochemical, single concentration, fluorescence, FAM/TAMRA oligo; shares compounds with APOBEC3G inh; UDG counterscreen; inhibition, % at 20 µM; 710 tested, under 10 active; AID 504715, 2011;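 active means compounds giving 40% or more inhibition at 20 µM in any one of the three replicates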;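 further: plate controls were DMSO wells with UDG and oligo for no effect and DMSO wells lacking both for full effect; inhibitors lower the FAM signal released by uracil excision and alkaline cleavage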
# Target sequence (P12295 whole entry, looked up): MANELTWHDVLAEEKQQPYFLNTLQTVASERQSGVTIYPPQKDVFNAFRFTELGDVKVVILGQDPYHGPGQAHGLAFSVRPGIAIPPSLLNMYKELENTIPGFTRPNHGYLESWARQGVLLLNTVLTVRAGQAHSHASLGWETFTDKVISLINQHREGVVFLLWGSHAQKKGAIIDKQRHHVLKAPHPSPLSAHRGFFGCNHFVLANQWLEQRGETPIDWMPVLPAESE
# * hit, by the source's call; / = not tested or not shown.
SMILES,M18AAP inhibitor,APOBEC3A inh,APOBEC3G inh,PfG6PD inh,CR mimetic SO,A3G conf,UDG ctr A3G
O=C(c1ccccc1)N1CCC(=O)N1c1ccccc1,-9,-2,40*,5,107,4,6
O=C(NCc1ccccc1CN1CCCC1)c1ccc(Cl)c(S(=O)(=O)N2CCCC2)c1,/,-3,-8,-6,/,/,/
C=C(C)C(=O)Nc1cccc(C2=NOC3(C2)C[C@@H](C(N)=O)N(C(=O)c2cc([N+](=O)[O-])cc([N+](=O)[O-])c2C)C3)c1 (stereo partly specified),/,11,44*,20,121,59*,-4
O=C1C=C(NCc2ccccc2)CCC1,7,-3,-8,-11,109,/,/
C=C(C)C(=O)Nc1cccc(C2=NOC3(C2)C[C@@H](C(N)=O)N(C(=O)c2ccc(Cl)cc2)C3)c1 (stereo partly specified),/,28,100*,1,99,90*,4
COc1cc(OC)c(C2CC(=O)N3CN(c4ccccc4C)CSC3=C2C#N)cc1OC (stereo unspecified),43*,0,44*,/,97,29,/
CC(=O)N1c2ccc(S(=O)(=O)N3CCCC3)cc2CC1C(=O)NCc1ccccc1F (stereo unspecified),4,1,2,3,95,/,/
Cc1ccccc1N=Cc1cccc(O)c1O,30*,10,70*,47,112,51*,/
O=C(O)CCC(=O)c1ccc2c(c1)OCCO2,-5,0,-5,4,97,/,/
COC(=O)[C@@H](Cc1ccccc1)NC(=O)[C@H]1CCC(=O)N1C(=O)OCc1ccccc1,-3,2,3,-19,107,/,/
N#Cc1cn(CC(=O)O)c2ccccc12,4,-12,70*,-15,89,-5,-3
C=C(C)C(=O)Nc1cccc(C2=NOC3(C2)C[C@H](C(N)=O)N(C(=O)/C=C/C)C3)c1 (stereo partly specified),/,6,86*,9,99,91*,-4
CCN(CC)C(=O)CSc1ncnc2c(-c3cccs3)nsc12,-6,26,54*,1,99,45*,-3
Clc1cccc(C2CCN(Cc3nc(CC4CC4)no3)C2)c1 (stereo unspecified),-16,4,-3,9,97,/,/
COCCNC(=O)C(C)Oc1ccc(Cl)cc1Cl (stereo unspecified),2,-1,-2,-10,108,/,/
CCN1CCN(c2nc(-c3ccccc3Cl)nc3ccccc23)CC1,4,-5,44*,8,94,-1,-4
O=C(C(=O)N1CCN(c2ccccc2F)CC1)c1cn(CC(=O)N2CCCC2)c2ccccc12,/,/,/,-20,/,/,/
CCOc1ccc(N2C(=O)CC(Sc3n[nH]c(-c4ccccc4)n3)C2=O)cc1 (stereo unspecified),3,-3,46*,4,81,47*,1
Cn1cc(Cl)c(-c2n[nH]c(=S)n2-c2ccccc2)n1,27,-3,31,30,119,/,/
CCC(Oc1ccccc1)C(=O)Nc1ccc(C)c(S(=O)(=O)N2CCOCC2)c1 (stereo unspecified),/,2,81*,6,100,-1,/
Cc1cc(C)cc(NC(=O)COC(=O)COc2ccc(N(C)S(=O)(=O)c3cccs3)cc2)c1,/,6,-8,18,115,/,/
Cc1ccc(S(=O)(=O)N2CCCC(C(=O)NCC3CCCO3)C2)cc1 (stereo unspecified),-6,0,-7,2,94,/,/
Cc1cc(C)c(C#N)c(Nc2cccc(C)c2C)n1,-5,-3,-5,3,105,/,/
CC(C)(C)[C@H]1COC(=O)[C@@H](Cc2ccc(F)cc2)CC/C=C/C[C@@H](CC(=O)N[C@H](CO)Cc2ccccc2)C(=O)N1,/,-4,-10,-6,90,/,/
C[C@H]1C(=O)N(C)CCN1C(=O)c1ccc(OC2CCN(CCc3ccccc3)CC2)cc1,/,/,/,-9,/,/,/
SMILES,M18AAP inhibitor,APOBEC3A inh,APOBEC3G inh,PfG6PD inh,CR mimetic SO,A3G conf,UDG ctr A3G
S=C(c1ccc(Cl)cc1)N1CCN(Cc2ccccc2)CC1,-10,0,0,-5,76,/,/
COc1cc(F)c(S(=O)(=O)N2CCOc3ccccc32)cc1OC,2,-1,-3,29,81,/,/
CCN(CC)S(=O)(=O)c1cc(NC(=O)Cn2ncc(Cl)c(Cl)c2=O)ccc1C,4,14,55*,9,110,16,/
Cc1cc(-c2n[nH]c(=S)n2/N=C/c2cccc([N+](=O)[O-])c2)n[nH]1,10,-2,65*,15,94,73*,-2
Cc1ccccc1-c1cc(C(=O)NCc2cccc(Br)c2)nn1CC1CC(c2cccc([N+](=O)[O-])c2)=NO1 (stereo unspecified),/,-1,-6,3,90,/,/
CCc1ccc(Nc2n[n+](-c3ccccc3)c(-c3ccc(N(CC)CC)cc3)s2)cc1,6,4,3,25,98,/,/
Fc1ccccc1-n1[nH]nnc1=S,-7,2,52*,55,92,15*,-3
Clc1ccccc1-c1nnc2sc(-c3ccncc3)nn12,-4,-3,-10,0,93,/,/
Cc1ccc(/C(O)=C/c2nc3ccccc3oc2=O)cc1,13,-1,-1,-39,102,/,/
CCOC(=O)c1c(NC(=O)c2ccccc2)sc2c1CCc1ccccc1-2,11,0,58*,58,96,16*,-2
S=c1[nH]nc(-c2ccccc2)n1C1C=CCCC1 (stereo unspecified),16,-1,42*,49,85,79*,-2
CN(Cc1nc2ccccc2c(=O)[nH]1)C(=O)C1CC(=O)N(c2cccc3ccccc23)C1 (stereo unspecified),/,1,-1,3,87,/,/
CCC(=O)n1nc(-c2ccc(Cl)cc2)nc1N,2,-1,46*,13,92,-9,-4
CCN(CC)C(=O)C1=C(C)N(Cc2ccc(C(C)(C)C)cc2)C(=O)C(CC(=O)NC2CC2)C1 (stereo unspecified),/,/,/,3,/,/,/
